According to article PMC5540273 (PLoS ONE, 2017):

Columns and labels:
Details in all cases: concentration: 1 μM, replicates: in singlicate; n = 1
MYLK4 = test system: MYLK4
MYLK = test system: MYLK
MYO3A = test system: MYO3A
MYO3B = test system: MYO3B
NDR1 = test system: T1, NDR1
T1 construct: gene STK38

NDR2 = test system: NDR2
NEK10 = test system: NEK10
NEK11 = test system: NEK11
NEK1 = test system: NEK1
NEK2 = test system: NEK2
NEK3 = test system: NEK3
NEK4 = test system: NEK4
NEK5 = test system: NEK5
NEK6 = test system: NEK6
NEK7 = test system: NEK7
NEK9 = test system: NEK9
NIK = test system: T2, NIK
T2 construct: gene MAP3K14

NIM1 = test system: T3, NIM1
T3 construct: gene MGC42105

NLK = test system: NLK
OSR1 = test system: T4, OSR1
T4 construct: gene OXSR1
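Also: KINOMEscan kinase panel screen.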

Cn1ccc2ncnc(Nc3ccc(Oc4cccc(Cl)c4)c(Cl)c3)c21
%Inh (MYLK4): 3% | %Inh (MYLK): 0% | %Inh (MYO3A): 0% | %Inh (MYO3B): 3% | %Inh (NDR1): 22% | %Inh (NDR2): 11% | %Inh (NEK10): 2% | %Inh (NEK11): 0% | %Inh (NEK1): 0% | %Inh (NEK2): 0% | %Inh (NEK3): 26% | %Inh (NEK4): 11% | %Inh (NEK5): 0% | %Inh (NEK6): 25% | %Inh (NEK7): 4% | %Inh (NEK9): 17% | %Inh (NIK): 0% | %Inh (NIM1): 0% | %Inh (NLK): 0% | %Inh (OSR1): 15%

CSc1ccc(NC2=C(c3ccccc3Cl)C(=O)NC2=O)cc1 [SB-342411]
%Inh (MYLK4): 10% | %Inh (MYLK): 4% | %Inh (MYO3A): 0% | %Inh (MYO3B): 0% | %Inh (NDR1): 31% | %Inh (NDR2): 0% | %Inh (NEK10): 29% | %Inh (NEK11): 0% | %Inh (NEK1): 75% | %Inh (NEK2): 8% | %Inh (NEK3): 0% | %Inh (NEK4): 0% | %Inh (NEK5): 8% | %Inh (NEK6): 0% | %Inh (NEK7): 0% | %Inh (NEK9): 15% | %Inh (NIK): 0% | %Inh (NIM1): 0% | %Inh (NLK): 56% | %Inh (OSR1): 2%

CC(C)(C)c1ccc(-n2cnc3c(N)ncnc32)cc1 [SKF-97263]
%Inh (MYLK4): 3% | %Inh (MYLK): 8% | %Inh (MYO3A): 1% | %Inh (MYO3B): 8% | %Inh (NDR1): 0% | %Inh (NDR2): 0% | %Inh (NEK10): 0% | %Inh (NEK11): 0% | %Inh (NEK1): 0% | %Inh (NEK2): 0% | %Inh (NEK3): 0% | %Inh (NEK4): 19% | %Inh (NEK5): 10% | %Inh (NEK6): 0% | %Inh (NEK7): 16% | %Inh (NEK9): 14% | %Inh (NIK): 0% | %Inh (NIM1): 9% | %Inh (NLK): 26% | %Inh (OSR1): 16%

FC(F)(F)c1ccc(-c2nn3ncccc3c2-c2ccnc(Nc3cccc(C(F)(F)F)c3)n2)cc1 [GW828205]
%Inh (MYLK4): 1% | %Inh (MYLK): 40% | %Inh (MYO3A): 0% | %Inh (MYO3B): 0% | %Inh (NDR1): 19% | %Inh (NDR2): 0% | %Inh (NEK10): 0% | %Inh (NEK11): 0% | %Inh (NEK1): 0% | %Inh (NEK2): 0% | %Inh (NEK3): 15% | %Inh (NEK4): 0% | %Inh (NEK5): 0% | %Inh (NEK6): 0% | %Inh (NEK7): 0% | %Inh (NEK9): 0% | %Inh (NIK): 0% | %Inh (NIM1): 0% | %Inh (NLK): 10% | %Inh (OSR1): 0%

CCc1nc(-c2cccc(C)c2)c(-c2ccnc(NC(=O)c3ccccc3)c2)s1
%Inh (MYLK4): 0% | %Inh (MYLK): 18% | %Inh (MYO3A): 65% | %Inh (MYO3B): 0% | %Inh (NDR1): 0% | %Inh (NDR2): 22% | %Inh (NEK10): 6% | %Inh (NEK11): 0% | %Inh (NEK1): 0% | %Inh (NEK2): 0% | %Inh (NEK3): 27% | %Inh (NEK4): 0% | %Inh (NEK5): 2% | %Inh (NEK6): 28% | %Inh (NEK7): 16% | %Inh (NEK9): 13% | %Inh (NIK): 22% | %Inh (NIM1): 11% | %Inh (NLK): 23% | %Inh (OSR1): 10%
